Screening results from PubChem BioAssay.
Compounds with a hit are over-represented: about 4.8% of the library has one in this group of screens.
USP2a inh: qHTS Assay for Inhibitors of Ubiquitin-specific Protease USP2a Using CHOP2 as the Reporter; Ubiquitin carboxyl-terminal hydrolase 2 (Homo sapiens), O75604; Potency, µM (titrated, usually from 38.3 µM), inactives show at the top dose activity change, negative = inhibition, hits mostly inhibitors; actives 0.01% (n = 330,000); USP2 core, Ub-CHOP2 coupled fluorogenic reporter, 485/531;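 further: potency means the concentration at half of the fitted maximal effect; plate controls were DMSO wells for no effect and full inhibition by NEM control for full effect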
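Deubiquitinase activity read as fluorescence (485/531 nm) after Ub-CHOP2 cleavage activates the enterokinase reporter on its substrate; USP2 core 10nM, Ub-CHOP2 and substrate 25nM each, 30min compound preincubation then 60min RT; data normalized to NEM, curves fitted.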
ATXN2 expr inh: Primary qHTS for Inhibitors of ATXN expression; HEK-293 ATXN2-luciferase reporter, luminescence, 24 h; Potency, µM (highest dose often 57 µM), without a hit: at the top dose activity change, negative = inhibition, most hits filed as inhibitors; actives 0.72% (n = 360,000); further: potency means the concentration at half of the fitted maximal effect; on the % scale 0 is the no-effect control and ±100 the full control effect; nearly all actives have a fitted effect of over 55% in size
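ATXN2-luciferase reporter cells (luciferase flanked by upstream and downstream ATXN2 gene portions) were treated 24 h at 37 °C with compounds at up to 57 uM. SteadyGlo luminescence gave expression; GF-AFC fluorescence gave viability.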
IL1B secr inh: qHTS for Inhibitors of Inflammasome Signaling: IL-1-beta AlphaLISA Primary Screen; THP-1 LPS/ATP IL-1B secretion, AlphaLISA, 16 h; active compounds read low; activity change, % at 57.5 µM; actives 4.7% (n = 360,000); AID 743279, 2014; in the data active means activity change below about -50%; inconclusive means mostly about -30% to -49%; further: on the % scale 0 is the no-effect control and ±100 the full control effect
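THP-1 cells pretreated 1 hr with compounds (up to 57.5 uM final), then stimulated with LPS (250 ng/mL final) plus ATP (1.25 mM final); secreted IL-1B measured by AlphaLISA after 16 hr, decreased signal indicating inhibition.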
USP1-UAF1 inh: Inhibitors of USP1/UAF1: Primary Screen; Ubiquitin carboxyl-terminal hydrolase 1 (Homo sapiens), O94782; Potency, µM (highest dose often 57.1 µM), for the others: at the top dose activity change, negative = inhibition, actives largely listed as inhibitors; actives 0.23% (n = 390,000); recombinant USP1/UAF1, Ub-Rhodamine cleavage fluorescence; AID 743255, 2014; further: potency means the concentration at half of the fitted maximal effect; on the % scale 0 is the no-effect control and ±100 the full control effect; nearly all actives have a fitted effect of over 60% in size
Target sequence (O94782 whole entry, looked up): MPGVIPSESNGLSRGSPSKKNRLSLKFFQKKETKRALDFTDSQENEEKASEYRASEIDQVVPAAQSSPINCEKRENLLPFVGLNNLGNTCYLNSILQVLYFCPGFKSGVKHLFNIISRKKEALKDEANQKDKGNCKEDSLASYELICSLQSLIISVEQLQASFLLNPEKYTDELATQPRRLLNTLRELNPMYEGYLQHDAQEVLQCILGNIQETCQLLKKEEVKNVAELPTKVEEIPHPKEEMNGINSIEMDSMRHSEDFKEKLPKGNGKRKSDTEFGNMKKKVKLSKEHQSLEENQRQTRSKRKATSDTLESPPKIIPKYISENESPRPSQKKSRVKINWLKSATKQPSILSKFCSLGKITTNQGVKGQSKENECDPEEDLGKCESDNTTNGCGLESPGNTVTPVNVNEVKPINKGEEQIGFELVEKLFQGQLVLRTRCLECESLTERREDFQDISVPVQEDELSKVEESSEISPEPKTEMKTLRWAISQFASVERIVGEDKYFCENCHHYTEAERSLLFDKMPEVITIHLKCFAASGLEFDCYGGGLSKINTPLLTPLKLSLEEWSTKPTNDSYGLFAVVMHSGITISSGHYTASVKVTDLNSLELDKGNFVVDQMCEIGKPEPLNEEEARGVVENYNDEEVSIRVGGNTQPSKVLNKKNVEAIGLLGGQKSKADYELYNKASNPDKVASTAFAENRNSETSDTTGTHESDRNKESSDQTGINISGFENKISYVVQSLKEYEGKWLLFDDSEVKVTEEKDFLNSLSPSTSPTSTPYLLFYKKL
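1 nM enzyme complex + cpd, 15 min RT; start with Ub-Rho 150nM final; kinetic fluorescence ex 480/em 540, 6 reads q60 s. Buffer 50mM HEPES pH 7.8, 0.5mM EDTA, 0.1 mg/ml BSA, 1mM TCEP, 0.01% Tween-20.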
ATXN viability: Viability Counterscreen for Primary qHTS for Inhibitors of ATXN expression | S2 cells (HEK-293 line with an ATXN2-luciferase reporter) viability, CellTiter-Fluor protease fluorescence, 24 h | Potency, µM (top dose mostly 56.7 µM), actives largely listed as cytotoxic | actives 0.49% (n = 400,000) | AID 651635, 2014; further: potency means the concentration at half of the fitted maximal effect; nearly all actives have a fitted effect of over 40% in size
Starred values were filed as active, the others as inactive; i = inactive; ? = inconclusive; / = not tested or not shown; ! = not confirmed by another sample; [ ] = dose if it differs, or a comment. Unless noted, the call rests on the fitted dose curve; in most records, active means well fitted curve in the direction sought with a large enough effect; inconclusive means small, poorly fitted or top-dose-only effect, or another doubt; inactive means no such curve, though single readings can be large; an effect the other way counts as inactive or inconclusive.

SMILES | USP2a inh | ATXN2 expr inh | IL1B secr inh | USP1-UAF1 inh | ATXN viability
COC(=O)/C=C\C(=O)OC | / | 7% | / | / | i
c1cncc(-c2nc(NCC3CCCO3)c3ccccc3n2)c1 (centres undefined) | -5% | -7% | -1 | ? | i
Cc1noc(Cn2c(=O)c3ccccc3n(CC(=O)Nc3cc(Cl)ccc3C)c2=O)n1 | / | / | / | -24% | /
O=C(/C(=C/c1ccc(Cl)cc1)c1nc2ccccc2[nH]1)c1ccccc1 | -1% | ? | -101* | -9% | /
COCCCNC(=S)N1CCCN(c2nc3cc(C)c(C)cc3cc2C#N)CC1 | -7% | -23%[11.3 µM] | -74* | -10% | i
N#Cc1ccc(Oc2nc(C(N)=O)cc(-c3ccccc3)n2)cc1 | -1% | -12% | -11 | -5% | i
O=C1ON=C(c2ccccc2)/C1=C/c1ccc(O)cc1 | 0% | / | -99* | -15% | ?
C[C@H](NC(=O)c1ccccc1)C(=O)OCC(=O)Nc1sccc1C(N)=O | 6% | -5% | 20 | -13% | i
CCOc1ccc(Cl)cc1C1=CC(=O)C[C@H](c2ccc(OC)cc2)C1 | -22% | -10% | 74 | -9% | i
COc1ccc(CNC(=O)CSc2nnc3c(n2)[nH]c2ccc(F)cc23)cc1 | 2% | -9% | 1 | -6% | i
CCCCCCCCCc1nc2sc3c(c2c(=O)n1NC(=O)c1ccccc1[N+](=O)[O-])CC(C)(C)OC3 | -10% | ? | -74* | -24% | ?
COc1ccc(N2CCCC2)c(NC(=O)c2ccc([N+](=O)[O-])o2)c1 | 3% | -39% | -71* | -24% | ?
CC(NC(=O)C1CCN(Cc2ccc(Oc3ccccc3)cc2)CC1)c1cccc2ccccc12 (centres undefined) | / | 0% | -24 | / | ?
COc1ccccc1C(=O)Nc1ccnn1C1CCN(Cc2cn(C)c3ccccc23)CC1 | 0% | / | -22 | -20% | ?
CN1CCCC1CCOC(C)(c1ccccc1)c1ccc(Cl)cc1 (centres undefined) | / | 32µM* | ? | 7% | 20µM*
O=C1C2C(C(=O)N1/N=C/c1ccc([N+](=O)[O-])o1)C1C=CC2C12CC2 (centres undefined) | 3% | -20% | -91* | -25% | ?
COc1cccc(NC(=O)Nc2nc(SC(C)(C)C)ns2)c1 | 2% | ? | -73* | -15% | ?
CCC(=O)Nc1nc2ccc(NC(=O)c3cc(OC)c(OC)c(OC)c3)cc2s1 | -2% | -13% | -52* | -24% | i
CN1CCN(c2ncnc3c2ncn3[C@H]2CN(Cc3ccc(-c4ccccc4)cc3)C[C@@H](CO)O2)CC1 | / | ? | -4 | / | ?
Oc1cccc(/C=N/N(Cc2ccccc2)c2ccccc2)c1 | -16% | -9% | -55* | -12% | i
CC(=O)c1cc2c(cc1NC(=O)CSc1ncccn1)OCO2 | / | / | -13 | -25% | i
FC(F)(F)C(F)(F)C(F)(F)C(F)(F)C(F)(F)C(F)(F)C(F)(F)C(F)(F)Br | / | 18% | / | / | i
CCOc1ccc(Br)cc1S(=O)(=O)Nc1cccc(S(=O)(=O)Nc2ccccc2C(=O)O)c1 | 2% | / | 11 | -12% | i
O=C(O)c1ccn(CSc2cc(Cl)ccc2Cl)n1 | 9% | / | 3 | -24% | ?
CCOC(=O)C(C)Oc1cccc2c(=O)n(CC(=O)Nc3ccc(OC)cc3)ccc12 (centres undefined) | / | -9% | -55* | / | i
SMILES | USP2a inh | ATXN2 expr inh | IL1B secr inh | USP1-UAF1 inh | ATXN viability
CN1CCN(C2(CNC(=O)c3ccc([N+](=O)[O-])cc3)CCCCC2)CC1 | / | / | / | -15% | /
CCN(CC)CCN(Cc1cc2ccc(C)cc2[nH]c1=O)C(=S)Nc1ccccc1C(=O)OC | 1% | 3%[11.3 µM] | -77* | -1% | i
Cc1oc(-c2cccs2)nc1CN1CCC(CO)(CCOc2ccccc2)CC1 | 8% | -19% | -83* | -10% | i
COc1ccc(CNC(=O)C(=O)Nc2c3c(nn2-c2ccccc2)CSC3)cc1 | / | -4% | / | -11% | i
CS(=O)(=O)c1ccccc1C(=O)Nc1cc(Cl)ccc1-n1cncn1 | 0% | 10% | -1 | 2% | i
O=[N+]([O-])c1ccc(O)c(N=Cc2sc3ccccc3c2O)c1 | 2% | ? | 39 | -12% | 28µM*
Cc1c(C(=O)NCCSCc2ccc(Cl)cc2Cl)cccc1[N+](=O)[O-] | -7% | ? | -58* | -19% | i
Cc1ccc(N=Nc2ccc(O)c3ncccc23)cc1 | 1% | 13µM* | 2 | -18% | ?
CC(C)(C)c1ccc(C2Sc3ccccc3NC3=C2C(=O)c2ccccc23)cc1 (centres undefined) | / | ? | / | -17% | /
Cc1ccccc1C(=O)Nc1ccc(C(=O)N/N=C/c2ccncc2)cc1 | 0% | ? | 12 | ? | i
Cc1ccc2c(Cl)cc(Cl)c(O)c2n1 | / | 7.1µM*! | -94* | 0% | ?
CCN(CCO)Cc1csc2ccc(C(C)(C)C)cc12 | -2% | -16% | -57* | -19% | ?
CCCCOC(=O)CC(CC(=O)OCCCC)(OC(C)=O)C(=O)OCCCC | / | 4% | / | / | i
O=C(c1ccco1)N(CCCN1CCOCC1)c1nc(-c2ccc(F)cc2)cs1 | -3% | -11% | -88* | -2% | i
COCCNc1nc(NCc2cccc(OC)c2)c2sc(-c3ccccc3)cc2n1 | / | -24% | -112* | / | ?
CCOC(=O)/C=C(\C)Sc1cc(=O)oc2ccccc12 | 0% | 3% | -52* | -14% | i
Cc1ccc(C(=O)COC(=O)c2cc(-c3ccccc3)nc3ccccc23)cc1C | / | 7% | / | -2% | i
Cc1cc(NC(=O)CSc2ccc(-c3nc4cc(C)c(C)cc4[nH]3)cn2)no1 | -1% | -20% | 95 | -14% | ?
CC1(C)Cc2c(sc3nc(-c4cccs4)n(N)c(=O)c23)CO1 | 0% | -15% | -12 | -17% | ?
CCOC(=O)N1CCN([N+]([O-])=NOc2cc(ON=[N+]([O-])N3CCN(C(=O)OCC)CC3)c([N+](=O)[O-])cc2[N+](=O)[O-])CC1 | / | 5% | / | / | /
O=C(c1ccccc1F)N1CCN(C(=O)C2CC2)CC1 | 1% | -1% | -8 | -20% | i
CCNC(=O)NCCCOc1cccc(CN2CCCCC2)c1 | / | 6% | / | / | i
CCO[C@@H]1OC(C(=O)N2CCN(Cc3ccc4c(c3)OCO4)CC2)=C[C@H](c2ccc(C(F)(F)F)cc2)[C@H]1CCCO | -3% | ? | -60* | -23% | ?
CSc1ncccc1C(=O)OCC(=O)N(C)Cc1ccc(C)cc1 | / | / | 30 | -26% | ?
